Assay results taken from PubChem BioAssay (NCI).
Compounds without any hit were thinned out: in the full panel of roughly 83,000, 20% have a hit.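 48-hour exposure, single concentration, 96-well plates; percent growth endpoint where 0 means no net growth. Active: below 10.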 The source made the active and inactive calls.

Legend:
Assay in all cases: NCI-60 one-dose screen, 48 h (100 = growth as untreated, 0 = no growth, -100 = all killed)
Details in all cases: 10 µM unless noted
[1] = test system: SK-MEL-2 melanoma
[2] = test system: EKVX NSCLC
[3] = test system: SN12C renal
[4] = test system: UO-31 renal
[5] = test system: TK-10 renal
[6] = test system: ACHN renal
[7] = test system: CAKI-1 renal
[8] = test system: A498 renal
[9] = test system: CCRF-CEM leukemia
[10] = test system: MOLT-4 leukemia
[11] = test system: SR leukemia
[12] = test system: RPMI-8226 leukemia
[13] = test system: OVCAR-8 ovarian
[14] = test system: OVCAR-5 ovarian
[15] = test system: OVCAR-4 ovarian
[16] = test system: SK-OV-3 ovarian
[17] = test system: IGROV1 ovarian
[18] = test system: OVCAR-3 ovarian
[19] = test system: HS 578T breast
[20] = test system: NCI/ADR-RES ovarian

Measured: growth

CN1CCN(C(=O)c2cc(-c3ccc4ncnc(N5CCc6cc(F)c(Cl)cc65)c4c3)cnc2N)CC1
inactive: [11] 14.7% | [13] 10.3% | [16] 10.9%
active: [1] -48% | [2] -10.2% | [3] 9.07% | [4] 3.95% | [5] -14.2% | [6] 5.3% | [7] -33.3% | [8] -69.2% | [9] 7.93% | [10] 1.54% | [12] -25.7% | [14] 9.22% | [15] -12.7% | [17] -33.4% | [18] -42.8% | [19] -17.2% | [20] 8.74%

COc1ccc2c(c1)c(-c1ccc(-c3cn(C)c4ccc(OC)cc34)[nH]1)cn2C
active: [2] -4.9% | [4] -47.3% | [6] -44.6% | [9] -5.64% | [11] -10.7% | [12] 2.15% | [13] 7.19% | [15] -40.3% | [18] -42% | [19] -13% | [20] 3.06%
inactive: [1] 45.3% | [3] 31.7% | [5] 35.7% | [7] 25.6% | [8] 71.8% | [10] 27.7% | [14] 30.9% | [16] 50.9% | [17] 23.1%

CCNC(=O)Oc1ccc(/C(=C(/C)Cc2ccc(OC)cc2)c2ccc(OCCN3CCCC3)cc2)cc1
inactive: [1] 110% | [2] 76.2% | [3] 75.6% | [4] 57.8% | [5] 88.1% | [6] 92.4% | [7] 82.3% | [8] 91.9% | [9] 45.8% | [10] 31.6% | [12] 44% | [13] 89.8% | [14] 83.8% | [15] 74.1% | [16] 88% | [17] 88% | [18] 77.5% | [19] 70.9% | [20] 85.9%
active: [11] 6.92%

CCCCn1sc(=O)n(Cc2ccc(CNC(=O)OCc3ccc4c(Cl)cc(Cl)c(O)c4n3)cc2)c1=O
active: [20] 9.16%
inactive: [1] 85.6% | [2] 86.7% | [3] 57.6% | [4] 18.3% | [5] 78% | [6] 30.8% | [7] 54.6% | [8] 91% | [9] 32% | [10] 33.5% | [11] 65.6% | [12] 63% | [13] 38% | [14] 98.4% | [15] 65.2% | [16] 88.3% | [17] 57.4% | [18] 66.3% | [19] 82.3%

N=c1sc(Cc2cc(Cl)ccc2Cl)cn1CC(=O)c1ccccc1
inactive: [1] 61.6% | [2] 54.4% | [3] 63% | [4] 43.9% | [5] 61.3% | [6] 37.3% | [7] 21.1% | [8] 49% | [9] 60% | [10] 49.8% | [11] 27.4% | [12] 70.4% | [13] 62.6% | [14] 47.8% | [15] 56.5% | [16] 67.9% | [17] 35.6% | [18] 45.4% | [19] 59.2% | [20] 36%

Cc1c(Cl)cccc1C(=O)Nc1nc2c(s1)CN(C(=O)Nc1cccc(C(F)(F)F)c1)CC2
inactive: [1] 37.4% | [2] 46% | [3] 26% | [4] 27.8% | [5] 50.9% | [6] 18.3% | [7] 15.9% | [9] 16.7% | [10] 15.9% | [11] 13.5% | [13] 14.8% | [14] 37% | [15] 28.8% | [16] 34.1% | [17] 22.6% | [19] 30.4%
active: [8] -10.2% | [12] 7.93% | [18] -11.8% | [20] -27.2%

COc1cc2ncnc(Nc3ccc(F)c(Cl)c3)c2cc1OCC(=O)N1CCN(c2ccc(F)cc2)CC1
inactive: [1] 97.5% | [2] 78.3% | [3] 88.2% | [4] 44.5% | [5] 38.2% | [6] 45.9% | [7] 44.8% | [8] 72.5% | [9] 113% | [10] 85.8% | [11] 79% | [12] 98.8% | [13] 107% | [14] 60.6% | [15] 82% | [16] 88.1% | [17] 46.9% | [18] 83.4% | [19] 89.3% | [20] 82.7%

CCN1C(=S)N(CC)C2C1NC(=S)N2/N=C/C=C/c1ccccc1OC (stereo not drawn)
active: [18] -48% | [20] -9.38%
inactive: [1] 46.7% | [2] 49.3% | [3] 28.5% | [4] 43.5% | [5] 71.4% | [6] 33.7% | [7] 34.1% | [8] 16.3% | [9] 12.2% | [10] 17.7% | [11] 15.2% | [12] 24.6% | [13] 12.5% | [14] 27.2% | [15] 44.2% | [16] 35% | [17] 19.5% | [19] 16.3%

COC(=O)c1c2c(c(C)[n+]([O-])c1C)C(=O)C=CC2=O
active: [1] -63.1% | [3] -87.7% | [4] -64.8% | [6] -37.6% | [7] 2.19% | [9] 0.622% | [10] -1.84% | [12] -24.8% | [14] -61.1% | [15] -16.6% | [17] -38.2% | [18] -8.77% | [19] 0.0938% | [20] -19.8%
inactive: [2] 98.3% | [5] 72.9% | [8] 60.8% | [11] 20.2% | [16] 90.3%

Cn1c(/C=C/[N+](=O)[O-])cc2ccccc21
inactive: [1] 11.2% | [2] 46.1% | [3] 43.7% | [5] 57.7% | [7] 82.8% | [9] 30.1% | [10] 26.7% | [13] 10.8% | [15] 94.2% | [16] 82.4% | [18] 88.3% | [20] 59.5%
active: [4] -56.9% | [6] -29.7% | [8] -20% | [11] -7.91% | [12] -17.3% | [14] 7.36% | [17] 0.609%

CC1(C)C2CC=C(/C=N/NC(=O)C3CCC(=O)N3)C1C2 (stereo not drawn)
inactive: [1] 102% | [2] 105% | [3] 104% | [4] 94.6% | [5] 97.2% | [6] 102% | [7] 97.4% | [8] 102% | [9] 104% | [10] 103% | [11] 116% | [12] 103% | [13] 105% | [14] 107% | [15] 101% | [16] 106% | [17] 109% | [18] 112% | [20] 105%

CCOC(=O)c1c2c(n3ccccc13)C(=O)c1ncccc1C2=O
active: [4] 1.86% | [6] 7.49% | [7] 9.11% | [13] 5.6% | [18] -19.8% | [20] 4.98%
inactive: [1] 65.6% | [2] 40.4% | [3] 10.3% | [5] 38.4% | [8] 30.7% | [9] 32.1% | [10] 31.9% | [11] 18.6% | [12] 29.2% | [14] 42.2% | [15] 16.6% | [16] 22.2% | [17] 31.8%

CCOC(=O)C1CCN(c2ccc(N3C[C@@H](CNCc4ccc(C(=N)N)cc4)OC3=O)cc2)CC1
inactive: [1] 112% | [2] 99.4% | [3] 97.6% | [4] 77.8% | [5] 97.5% | [6] 102% | [7] 89.4% | [8] 108% | [9] 98.5% | [10] 101% | [11] 98.2% | [12] 96.2% | [13] 101% | [14] 94.3% | [15] 105% | [16] 104% | [17] 101% | [18] 113% | [20] 105%

O=C(/C=C/C12c3ccccc3C(c3ccccc31)C1C(=O)NC(=O)C12)c1ccccn1 (stereo not drawn)
active: [1] 7.36% | [4] 6.89% | [5] 7.71% | [6] 1.3% | [8] -3.11% | [9] -16.1% | [10] -2.05% | [11] -8.33% | [12] -27.6% | [13] 1.98% | [16] 5.83% | [17] -12.3% | [18] -8.72%
inactive: [2] 19.6% | [3] 17.2% | [7] 16.9% | [14] 21% | [15] 35.3% | [20] 11.3%

O=C(Nc1ccccc1)c1sc(-c2ccccc2)cc1O
inactive: [1] 105% | [2] 86.7% | [3] 105% | [4] 86.5% | [5] 118% | [6] 93.1% | [7] 90.6% | [8] 94.6% | [9] 96.7% | [10] 95.2% | [11] 70.4% | [12] 74.4% | [13] 119% | [14] 94.2% | [15] 90.9% | [16] 106% | [17] 92.5% | [18] 84.1% | [20] 93.4%
